Laboratory results taken from PubChem BioAssay (NCATS).
Records with an inconclusive call do not appear. Entries that show only a call come without a potency. A number with no mark means an inactive call. Activity calls are given as the source filed them. Calls follow the shape of the dose curve; as a rule, active = well fitted inhibition curve with a large enough effect; inconclusive = small, poorly fitted or top-dose-only effect; inactive = no such curve, though single readings can be large or run the other way. Residues, ends and D or L forms follow the SMILES beside them. *: point of attachment. Cbz = O=C(OCc1ccccc1)*

Experiment: Primary qHTS for small molecule stabilizers of the endoplasmic reticulum resident proteome: Secreted ER Calcium Modulated Protein (SERCaMP) assay (AID 1508630)
Details: SH-SY5Y GLuc-SERCaMP (Gaussia luciferase released on ER calcium loss) secretion, thapsigargin, luminescence; series mostly up to 38.4 µM; activity change, negative = inhibition: at the top concentration
From the text: Assay Provider: Brandon K. Harvey Ph.D.
National Institute on Drug Abuse, National Institutes of Health, Baltimore, MD
Endoplasmic reticulum (ER) dysregulation is associated with human pathologies including neurodegenerative, cardiovascular, muscular, and diabetic conditions. Maintenance of ER calcium is critical for functions of the ER and its depletion can lead to loss of ER resident proteins, in a process termed exodosis. Therapeutic compounds capable of attenuating the redistribution of ER proteins under pathological conditions may slow or stop disease progression. To identify such compounds, we performed a quantitative high-throughput screen (qHTS) using the SERCaMP assay, which monitors secretion of ER resident proteins triggered by calcium depletion.
SERCaMP was initially developed as a reporter of ER calcium homeostasis using a Gaussia luciferase with a modified signal peptide and carboxy-terminus (GLuc-SERCaMP), modifications that confer secretion of the reporter in response to ER calcium depletion (Henderson et al., 2014). The assay was used to screen 9,501 compounds, including a collection of drugs approved by the FDA (US), EMA (EU), NHI (Japan), and HC (Canada) regulatory agencies (Huang et al., 2011). Since the SERCaMP reporter reflects the exodosis phenomenon (Trychta et al., 2018a), compounds identified in the screen have the potential to prevent exodosis by different mechanisms such as stabilizing ER calcium or augmenting ERS retrieval.
1. Henderson, M.J., Wires, E.S., Trychta, K.A., Richie, C.T., and Harvey, B.K. (2014). SERCaMP: a carboxy-terminal protein modification that enables monitoring of ER calcium homeostasis. Mol Biol Cell 25, 2828-2839.
2. Huang, R., Southall, N., Wang, Y., Yasgar, A., Shinn, P., Jadhav, A., Nguyen, D.T., and Austin, C.P. (2011). The NCGC pharmaceutical collection: a comprehensive resource of clinically approved drugs enabling repurposing and chemical genomics. Sci Transl Med 3, 80ps16.
3. Trychta, K.A., Back, S., Henderson, M.J., and Harvey, B.K. (2018a). KDEL Receptors Are Differentially Regulated to Maintain the ER Proteome under Calcium Deficiency. Cell Rep 25, 1829-1840 e1826.
SEQUENCE No. (1, 2, 3, etc.); […] (e.g., Cells, Incubation, Reagent, etc.); VALUE and DESCRIPTION.
1; Reagent; 5 uL; 1000 SH-SY5Y cells per wells
3; Compound; 23 nL; Control inhibitor / compound library
5; Reagent; 100 nM; Thapsigargin
7; Reagent; 1 uL; 0.5x coelenterazine
8; Detection; Luminescence; ViewLux imaging system
NOTES (numbers refer to sequence above)
1; SH-SY5Y human neuroblastoma cells stably expressing GLuc-SERCaMP (SH-SY5Y-GLuc-ASARTDL) cells were seeded in 1,536 well white tissue culture treated plates (Corning, Cat# 7464) in DMEM-high glucose-sodium pyruvate (ThermoFisher Scientific, Cat #10569) supplemented with 10% bovine growth serum (Hyclone), 10 U/ml penicillin (Gibco), 10 ug/ml streptomycin (Gibco), and 20 mM HEPES.
2; Assay plates were incubated for 5 hour at 37C in a humidified incubator containing 5% CO2.
3; qHTS libraries (23 nl, final concentrations of 1.53 uM, 7.67 uM, 38.3 uM) or controls (neutral control: DMSO, positive control: dantrolene) were added using a Kalypsis pin-tool Robotic System equipped with 1536 pinheads.
4; Cells were then incubated for 16 hours at 37C, 5% CO2.
5; Thapsigargin was added at 100 nM to deplete ER calcium stores.
6; Cells were incubated for 4 hour (37 °C, 5% CO2)
7; Gaussia luciferase in the medium was measured by adding 1 ul of 0.5x coelenterazine (final concentration 0.07x) prepared in Gaussia Luciferase Glow Assay Buffer (Pierce), without addition of the Cell Lysis Buffer Reagent.
8; Luminescence was measured using a ViewLux […] CCD imaging system (Perkin Elmer) equipped with clear filters. […] The same controls were also used for the calculation of the Z' factor, a measure of assay quality control, as previously described (Zhang et al., 1999). […]
For `O=C(O)C1=CCNCC1`, the Potency was “inactive”.
In the case of `CC(C)NCC(O)COc1ccc(CC(N)=O)cc1` (stereo not given), the Potency is reported as “inactive”.
With `N=S(=O)(O)Cc1noc2ccccc12` the “activity change, negative = inhibition” value was -27.5%.
In the case of `CCCN(CCc1ccccc1)C1CCc2c(O)cccc2C1` (stereo not given), the “activity change, negative = inhibition” value is reported as 4.75%.
With `CCCCCCCCCCCCCCCCCCOC[C@H](COP(=O)([O-])OCC[N+](C)(C)C)OC` the Potency was “inactive”.
In the case of `Cc1cccc(C(=O)NCN2CCN(c3ccccc3C#N)CC2)c1`, the Potency is reported as “inactive”.
For `NC(=O)c1ccccc1`, the “activity change, negative = inhibition” value was -33.7%.
In the case of `Nc1ncnc2c1nc(Br)n2C1OC2COP(=O)(O)O[C@@H]2C1O` (stereo not given in full), the “activity change, negative = inhibition” value is reported as 131%.
In the case of `N[C@@H](CCCC(=O)O)C(=O)O`, the “activity change, negative = inhibition” value is reported as -14.5%.
With `CC(C)[C@H](NC(=O)OCc1ccccc1)C(=O)N[C@H](C=O)Cc1ccccc1` (Cbz-Val-Phe-aldehyde) the Potency was “inactive”.
With `NC1(C(=O)O)CCc2cc(C(=O)O)ccc21` (stereo not given) the Potency was “inactive”.
For `c1ccc2nc(C3=NCCN3)ccc2c1`, the Potency was “inactive”.
For `O=C(O)c1cccnc1C(=O)O`, the Potency was “inactive”.
With `O=c1cc(-c2ccccc2F)[nH]c2cc3c(cc12)OCO3` the “activity change, negative = inhibition” value was 68.3%.
In the case of `Oc1cc(O)c2c(c1)O[C@H](c1ccc(O)c(O)c1)[C@@H](O)C2`, the Potency is reported as “inactive”.
For `CCCc1c(-c2ccc(O)cc2)nn(-c2ccc(O)cc2)c1-c1ccc(O)cc1`, the Potency was “inactive”.
With `O=C(O)C1=CCCN(CCON=C(c2ccccc2)c2ccccc2)C1` the Potency was “inactive”.
In the case of `O=C(O)c1ccccc1Nc1cccc(OCc2ccc3ccccc3n2)c1`, the Potency is reported as “inactive”.
With `O=[N+]([O-])c1cccc2cn[nH]c12` the Potency was “inactive”.
In the case of `NC(N)=NC(N)=Nc1ccccc1`, the “activity change, negative = inhibition” value is reported as -1.11%.
With `OC[C@H]1NC[C@@H](O)[C@@H]1O` the “activity change, negative = inhibition” value was 3.71%.
With `CCCOC(=O)c1c(-c2ccccc2)nc(CC)c(C(=O)SCC)c1CCC` the “activity change, negative = inhibition” value was 4.92%.
For `CCCCCCCCCCCCCCSCC(=O)O`, the Potency was “inactive”.
With `CCCCCCCCCCC(C)(C)C(=O)Nc1c(OC)cc(OC)cc1OC` the Potency was “inactive”.
For `Cc1nc(N=Nc2ccc(S(=O)(=O)O)cc2S(=O)(=O)O)c(COP(=O)(O)O)c(C=O)c1O`, the Potency was “inactive”.
With `CN1CCC2(CCN3CCc4c(oc5ccccc45)C3C2)N(C)C1=O` (stereo not given) the “activity change, negative = inhibition” value was 36.2%.
In the case of `Cc1nc(N=Nc2cc(S(=O)(=O)O)c3cc([N+](=O)[O-])cc(S(=O)(=O)O)c3c2)c(COP(=O)(O)O)c(C=O)c1O`, the “activity change, negative = inhibition” value is reported as -34.5%.
For `NCCC1CCCC(CCN)N1` (stereo not given), the “activity change, negative = inhibition” value was -28.7%.
With `NC(N)=NC(N)=Nc1cccc(Cl)c1` the Potency was “inactive”.
In the case of `COc1cc(N)c(Cl)cc1C(=O)OCCN1CCCCC1`, the “activity change, negative = inhibition” value is reported as 6.78%.
In the case of `CCCCCCCCCC[Si](C)(C)CCC(=O)NC(Cc1ccc(C)cc1)c1ccccc1` (stereo not given), the “activity change, negative = inhibition” value is reported as -13.9%.
With `CCC1(O)CC2CN(CCc3c([nH]c4ccccc34)[C@@](C(=O)OC)(c3cc4c(cc3OC)N(C)C3[C@]45CCN4CC=C[C@@](CC)([C@@H](OC(C)=O)[C@]3(O)C(=O)OC)[C@H]45)C2)C1` (stereo not given in full) the “activity change, negative = inhibition” value was 98.3%.
With `C=CCN1CCc2cc(O)c(O)cc2C(c2ccccc2)C1` (stereo not given) the “activity change, negative = inhibition” value was 18%.
In the case of `Clc1nccc2c1ccc1ccccc12`, the “activity change, negative = inhibition” value is reported as -4.62%.
For `OCC1NCC(O)C(O)C1O` (stereo not given), the “activity change, negative = inhibition” value was -23.8%.
In the case of `CNc1cc(NS(=O)(=O)c2ccc(N)cc2)nc(NC)n1`, the Potency is reported as “inactive”.
With `O=c1[nH]c(=O)c2nc3ccccc3nc2[nH]1` the Potency was “inactive”.
In the case of `COc1ccccc1N1CCN(CCCNc2c(C)c(=O)n(C)c(=O)n2C)CC1`, the Potency is reported as “inactive”.
In the case of `NC1C=CC=C(C(=O)O)C1` (stereo not given), the Potency is reported as “inactive”.
With `NCCNS(=O)(=O)c1cccc2c(Cl)cccc12` the Potency was “inactive”.
